Screens as filed in PubChem BioAssay.
HP1b binding inh – inhibitors of HP1-beta chromodomain binding to methylated histone tails; P83916; AlphaScreen HP1-beta / biotin-H3K9me3 peptide binding; Potency, µM (doses to about 114 µM), hits mostly inhibitors; 390,000 tested, 0.56% active; AID 540317; also: nearly all actives have a fitted effect of over 70% in size
Target sequence (P83916 whole entry, looked up): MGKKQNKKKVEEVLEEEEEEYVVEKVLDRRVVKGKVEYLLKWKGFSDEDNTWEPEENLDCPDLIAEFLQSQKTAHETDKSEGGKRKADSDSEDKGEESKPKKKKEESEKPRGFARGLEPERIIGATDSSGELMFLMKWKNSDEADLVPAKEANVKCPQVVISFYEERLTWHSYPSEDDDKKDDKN
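HP1-beta protein (50 nM final) preincubated 30 min at room temperature with biotinylated H3(1-18)K9me3 peptide (50 nM) in PBS pH 7.4, 0.01% Tween-20, then compound added for 30 min. AlphaScreen streptavidin donor/nickel chelate acceptor beads (10 ug/mL final), 30 min dark, luminescence read.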
G9a inh – G9a (human) methyltransferase inhibition; 350,000 tested, 8.8% active; G9a H3K9 monomethylation, AlphaScreen, 2 h; Potency, µM (doses to about 102 µM), hits mostly inhibitors; AID 504332; Q96KQ7; also: nearly all actives have a fitted effect of over 75% in size
Target sequence (Q96KQ7 913-1193 limits assumed): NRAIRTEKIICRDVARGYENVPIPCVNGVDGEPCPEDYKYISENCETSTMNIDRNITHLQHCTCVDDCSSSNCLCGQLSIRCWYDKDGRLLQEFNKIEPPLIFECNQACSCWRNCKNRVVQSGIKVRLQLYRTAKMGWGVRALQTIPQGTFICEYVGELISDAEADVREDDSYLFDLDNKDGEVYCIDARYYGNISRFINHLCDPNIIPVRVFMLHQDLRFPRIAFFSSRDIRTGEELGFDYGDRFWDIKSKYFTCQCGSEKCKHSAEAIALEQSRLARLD
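AlphaScreen read-out: biotin-H3K9 peptide (500 nM) methylation by 20 nM enzyme with 20 uM SAM, 2 h at room temperature after 15 min compound preincubation; anti-monomethyl H3K9 antibody plus donor/acceptor beads, 10 min dark.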
Sfp inh – inhibitors of Bacillus subtilis Sfp phosphopantetheinyl transferase | Potency, µM, most hits filed as inhibitors | Q9F4F7 | Biochemical Sfp PPTase activity, qHTS | AID 1490 | 310,000 tested, 3.5% active;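 also: the enzyme is Sfp with the accession as filed and its product quenches rhodamine fluorescence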
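After 15 min at room temperature with compound, 15 nM Sfp received 5 uM rhodamine-CoA plus 12.5 uM BHQ-2-ybbR (50 mM Hepes pH 7.6, 10 mM MgCl2). Rate came from the fluorescence difference over 30 min, ex 525/em 598 nm.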
12-LOX inh – ALOX12 (human) lipoxygenase inhibition | purified 12hLO, xylenol orange hydroperoxide absorbance | Potency, µM (series often up to 108 µM), usual class: inhibitors | 580,000 tested, 1.1% active
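Hydroperoxide product was detected by ferrous iron/xylenol orange as the 573 to 405 nm absorbance ratio. Arachidonic acid at 40 uM (final) was turned over for 30 min at room temperature by 150 nM human 12hLO, pH 7.0 Hepes buffer, after 15 min compound preincubation.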
BAZ2B inh – BAZ2B (human) inhibition. Q9UIF8. AlphaScreen BAZ2B-H3K14Ac peptide displacement. Potency, µM (series often up to 114 µM), hits mostly inhibitors. 360,000 tested, 4.4% active. AID 504333; also: nearly all actives have a fitted effect of over 60% in size
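Compounds, titrated to a top concentration of 110 uM, were incubated 30 min at room temperature with preformed BAZ2B/acetyl-K14 H3 peptide complex (50 nM each). Proximity signal was measured by AlphaScreen after 20 min with beads.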
JMJD2A Tudor – blocks the human JMJD2A Tudor domain. O75164. AlphaScreen JMJD2A-Tudor / H3K4me3 peptide binding. Potency, µM (doses to about 114 µM), actives largely listed as inhibitors. 390,000 tested, 4.4% active. AID 504339; also: nearly all actives have a fitted effect of over 50% in size
Each line names hits and unclear results; the compound was inactive in the other large screens; ! = a repeat was not active. Sampled rows, rich in hits. Any-hit rate of the full collection: about 8.7%. Calls follow the shape of the dose curve; as a rule, active = well fitted curve in the direction sought with a large enough effect; inconclusive = small, poorly fitted or top-dose-only effect, or another doubt; inactive = no such curve, though single readings can be large; an effect the other way counts as inactive or inconclusive.

c1ccc(CN2CCNCC2)nc1	G9a inh 35.5µM, BAZ2B inh 70.8µM, JMJD2A Tudor 44.7µM
O=C1CC(=O)N(Cc2ccccc2)C(=O)N1	12-LOX inh inconclusive (no result: G9a inh, Sfp inh, BAZ2B inh)
CCN(CC)C(=O)c1ccc(NC(=O)COc2ccc3c(C)cc(=O)oc3c2)cc1	none (no result: HP1b binding inh, G9a inh, Sfp inh, BAZ2B inh, JMJD2A Tudor)
O[C@H]1[C@H](NCc2ccccn2)[C@H]2CO[C@H](O2)[C@@H]1N1CCCC1	none (no result: HP1b binding inh, G9a inh, Sfp inh, BAZ2B inh, JMJD2A Tudor)
CCOC(=O)N1CCN(/[N+]([O-])=N/Oc2ccc([N+](=O)[O-])cc2[N+](=O)[O-])C(C)C1 (stereo not given)	Sfp inh inconclusive (no result: G9a inh, 12-LOX inh, BAZ2B inh)
COc1cc2c(cc1OC1CCCC1)NC(=O)C21CCN(Cc2cccc(O)c2)CC1	none (no result: HP1b binding inh, G9a inh, Sfp inh, BAZ2B inh, JMJD2A Tudor)
O=S1(=O)NC2(CCN(Cc3ccc(Cl)s3)C2)COc2ccncc21 (stereo not given)	none (no result: HP1b binding inh, G9a inh, Sfp inh, BAZ2B inh, JMJD2A Tudor)
Cc1ccc2cc3c(ccc4ccccc43)c3c2c1CC3	G9a inh inconclusive, Sfp inh 50.1µM (no result: HP1b binding inh, BAZ2B inh, JMJD2A Tudor)
CN1CCN(C(=O)Cc2c[nH]c3ncc(-c4ccoc4)cc23)CC1	none (no result: HP1b binding inh, G9a inh, Sfp inh, BAZ2B inh, JMJD2A Tudor)
CCNC(=O)N1[C@H]2CC[C@@H]1c1cnc(-c3ccc(F)cc3)nc1C2	none (no result: HP1b binding inh, G9a inh, Sfp inh, BAZ2B inh, JMJD2A Tudor)
O=c1[nH]c(=S)n(CCC2=CCCCC2)c(O)c1/C=N/Nc1ccccc1	G9a inh inconclusive, Sfp inh inconclusive, 12-LOX inh 35.5µM, JMJD2A Tudor inconclusive
O=C1C(Cl)=CC(=Nc2ccc(O)cc2)C=C1Cl	HP1b binding inh 14.1µM, G9a inh inconclusive, Sfp inh inconclusive, BAZ2B inh 31.6µM, JMJD2A Tudor 44.7µM
COc1ccccc1N1CCN(Cc2ccc(Br)cc2)CC1	G9a inh inconclusive, Sfp inh inconclusive, BAZ2B inh inconclusive
O=C1NC(=O)N(Cc2ccc(F)cc2)C(=O)/C1=C\c1ccc([N+](=O)[O-])s1	HP1b binding inh inconclusive, G9a inh 6.31µM, Sfp inh 39.8µM, 12-LOX inh inconclusive, BAZ2B inh 35.5µM, JMJD2A Tudor 20µM
CCc1ccc(N2C(=O)NC(=O)/C(=C/c3cccn3CCOc3ccc(C)cc3)C2=O)cc1	12-LOX inh inconclusive, BAZ2B inh inconclusive
C/C(O)=C1\C(=O)[C@@H]2[C@H]3c4c[nH]c5cccc(c45)C[C@H]3C(C)(C)N2C1=O	G9a inh 25µM!, Sfp inh 56µM, 12-LOX inh inconclusive (no result: HP1b binding inh, BAZ2B inh, JMJD2A Tudor)
COC12C(COC(N)=O)C3=C(C(=O)C(C)=C(N)C3=O)N1CC1C2N1C (stereo not given)	G9a inh 50.1µM, JMJD2A Tudor inconclusive
COc1cc2c(cc1OCc1ccncc1)NC(=O)C21CCN(Cc2ccncc2)CC1	none (no result: HP1b binding inh, G9a inh, Sfp inh, BAZ2B inh, JMJD2A Tudor)
Cc1ccc(/C=C2\C(=O)NC(=O)N(CC3CCCO3)C2=O)s1 (stereo not given)	G9a inh inconclusive, Sfp inh inconclusive, 12-LOX inh inconclusive, BAZ2B inh inconclusive
c1ccc(C2=NOC3(CCCN(Cc4cccnc4)C3)C2)nc1 (stereo not given)	none (no result: HP1b binding inh, G9a inh, Sfp inh, BAZ2B inh, JMJD2A Tudor)
Cc1ccc(-n2c(-c3nn(C)c(C)c3Cl)n[nH]c2=S)cc1	G9a inh inconclusive, Sfp inh 56.2µM, 12-LOX inh 31.6µM, JMJD2A Tudor inconclusive
O=C1NC2(CCCN(Cc3ccccn3)C2)Oc2ccccc21 (stereo not given)	none (no result: HP1b binding inh, G9a inh, Sfp inh, BAZ2B inh, JMJD2A Tudor)
O=C(O)c1ccccc1SCC(=O)N1c2ccccc2Sc2ccccc21	Sfp inh 89.1µM
O=C1NC(=S)N(c2ccc(F)cc2)C(=O)/C1=C/c1ccccc1O	12-LOX inh inconclusive
COc1ccc(NC(=O)N2[C@H]3CC[C@@H]2c2cnc(C)nc2C3)c(C)c1	none (no result: HP1b binding inh, G9a inh, Sfp inh, BAZ2B inh, JMJD2A Tudor)
COc1ccc(OC)c(NC(=O)C2C(C(=O)O)C3(Cl)C(Cl)=C(Cl)C2(Cl)C3(Cl)Cl)c1 (stereo not given)	G9a inh 44.7µM, 12-LOX inh inconclusive
CCn1ccc(C(=O)N2CCC3(CC2)c2nccn2-c2ccccc2CN3CC(C)C)n1	none (no result: HP1b binding inh, G9a inh, Sfp inh, BAZ2B inh, JMJD2A Tudor)
CC1(C)S[C@@H]2[C@H](N)C(=O)N2C1C(=O)O (stereo not given in full)	Sfp inh 14.1µM (no result: HP1b binding inh, 12-LOX inh, BAZ2B inh, JMJD2A Tudor)
CCCCC/C=C\C/C=C\C/C=C\C/C=C\CCCC(=O)O	G9a inh 16µM!, Sfp inh 63µM! (no result: HP1b binding inh, JMJD2A Tudor)
